The list is not random: actives were taken first. Their share in the collection is about 4.9%.
dFosB activator: mouse delta FosB homodimer activation. AID 493131. activation, % at 25 µM. 340,000 compounds, 0.99% hits. P13346. purified delta FosB, TAMRA-CDK5 oligo fluorescence polarization; percent of positive-control signal above neutral wells;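 active = mean activation above about 17%, with every replicate also reaching it, limit read from the data, passing the limit was not always enough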
Target sequence (P13346 whole entry, looked up): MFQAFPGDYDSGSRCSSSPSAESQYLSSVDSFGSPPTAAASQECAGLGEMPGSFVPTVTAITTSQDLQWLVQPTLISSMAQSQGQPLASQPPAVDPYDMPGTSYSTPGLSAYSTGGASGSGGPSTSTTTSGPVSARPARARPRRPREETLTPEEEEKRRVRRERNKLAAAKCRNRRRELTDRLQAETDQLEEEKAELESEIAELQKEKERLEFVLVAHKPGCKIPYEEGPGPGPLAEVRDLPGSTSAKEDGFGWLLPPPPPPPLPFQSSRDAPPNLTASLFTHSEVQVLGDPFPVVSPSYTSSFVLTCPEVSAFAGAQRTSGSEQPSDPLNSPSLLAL
HSP90 inh: inhibitors of HSP90 luciferase refolding in rabbit reticulocyte lysate | luciferase refolding luminescence, 3 h | inhibition, % at 5.6 µM | 290,000 compounds, 0.91% hits;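 active = inhibition above the screen-wide mean plus 3 SD, computed separately per campaign, cut at about 16% in these data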;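 also: 0% = DMSO wells and 100% = 60 µM geldanamycin wells; inhibitors lower the luminescence because luciferase stays unfolded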
Platelet DG rel: platelet dense granule release activity | inhibition, %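 (compounds screened at 7.5 µM in platelet-rich plasma)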 | human platelet-rich plasma, SFLLRN dense granule ATP release, luminescence | 300,000 compounds, 0.22% hits;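 active = mean replicate score, as percent of positive control, at or above 50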
HSF1 inhib: HSF1 inhibition. NIH3T3-HGL HSE-luciferase, MG132-induced, luminescence 8 h; active compounds read low. activity change, negative = inhibition, % at 7.5 µM (by protocol). 300,000 compounds, 0.77% hits. AID 2098;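 active = more than half of replicate wells show activity change below -50%, luminescence cut by over half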;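 also: luciferase reports HSF-1 transcriptional activity via heat shock element; 0% = median of DMSO wells and -100% = zero luminescence signal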
MPTP inh: permeability transition pore inhibition; isolated mouse mitochondria, Ca2+ swelling absorbance, 30 min; inhibition, % at 10 µM; 360,000 compounds, 1.4% hits; AID 602449;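 active = inhibition of 50% or more, scaled per plate between neutral and stimulator controls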;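 also: 0% = DMSO wells given calcium and 100% = 1 mM EGTA wells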
HSF-1 act: increases HSF-1 driven luciferase reporter signal. NIH3T3-HGL HSF-1 luciferase reporter, MG132, 8 h; 100% = twice DMSO control signal. activation, % at 9 µM. 300,000 compounds, 1.7% hits;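 active = mean replicate activation of at least 50% with a set share of replicates each reaching 50%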;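 also: 0% = median of the neutral control wells and 100% = twice that signal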
HSP90 confirm: HSP90 inhibition, confirmation assay | shares compounds with HSP90 inh | rabbit reticulocyte lysate, luciferase refolding luminescence, 3 h | inhibition, % at 5.9 µM | 2,300 compounds, 64% hits; in the data active = inhibition above about 18%;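 also: 0% = vehicle wells and 100% = reference inhibitor wells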
FLuc counter: firefly luciferase inhibition, HSP90 counter-screen; AID 1847; purified native firefly luciferase, luminescence; 2,300 compounds, 48% hits; inhibition, % at 5.9 µM; shares compounds with HSP90 inh;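 active = inhibition above the mean inhibition of all tested sample wells plus 3 SD, cut at about 10% in these data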;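 also: 0% = DMSO with luciferase and 100% = wells lacking luciferase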
Numbers without * were called inactive; ? = inconclusive; . = no result shown.

SMILES	dFosB activator	HSP90 inh	Platelet DG rel	HSF1 inhib	MPTP inh	HSF-1 act	HSP90 confirm	FLuc counter
COc1ccc(NC(=O)Nc2nnc(C(C)(C)C)s2)cc1	-3	0	2	6	13	8	.	.
O=C(CSc1nc2ccccc2s1)N/N=C/c1ccccc1C(=O)O	-7	18*	-1	-63*	0	-62	8	8
O=S(=O)(/N=C(\c1ccccc1)N1CCOCC1)c1ccc(Cl)cc1	-1	2	-3	-18	0	-8	.	.
Cc1ccc(NC(=O)c2ccc3c(c2)OCCO3)cc1	-5	20*	2	7	1	34	51*	45*
Cn1c(=N)n(CC(=O)c2ccccc2)c2ccccc21	.	29*	22	-2	-1	5	6	0
COc1cc(C=C2C(=O)c3ccccc3C2=O)cc(OC)c1OC	-4	21*	-3	-6	-3	-1	-6	-8
Cc1c(C(=O)C(=O)NCc2cccs2)c2ccccc2n1C	2	-4	-3	-92*	1	-93	.	.
O=C(CCN=C1NS(=O)(=O)c2ccccc21)OCc1c(F)c(F)c(F)c(F)c1F	-1	.	.	.	-1	.	.	.
CCOc1ccc(C(C(=O)NC2CCCCC2)N(C(=O)Cc2cccs2)c2ccc(-n3cnnn3)c(OC)c2)cc1 (stereo not drawn)	5	-2	14	2	0	0	.	.
Nc1cc(=O)[nH]c(SCC(=O)NNC(=O)Cc2ccccc2)n1	1	23*	-2	-7	1	-15	3	0
Cc1cc(C)nc(NC(=O)/C=C/c2ccc(Cl)cc2Cl)c1	7	-1	12	12	3	38	.	.
CCN1CCN(c2nc(-c3ccccn3)nc3ccccc23)CC1	-8	-1	-4	-6	1	-8	.	.
CCOc1cc(CN2CCN(CCc3ccccc3)C(CCO)C2)ccc1OC (stereo not drawn)	-5	27*	-1	-8	0	-23	-3	-6
COc1ccc(C(=O)OCCOc2ccccc2C(C)=O)c(O)c1	0	28*	-3	-3	0	3	7	-4
COc1ccc(-c2nsc3c(N4CCCCC4C)ncnc23)cc1 (stereo not drawn)	-15	78*	-4	-95*	0	-96	83*	80*
CC(=O)NC1=C(Nc2ccc(N(C)C)cc2)C(=O)c2ccccc2C1=O	-5	21*	-9	12	2	33	8	-8
Cc1nc2cc(C(=O)OCC(=O)NC3CCS(=O)(=O)C3)ccc2n1-c1ccccc1 (stereo not drawn)	-11	-3	5	0	-7	-5	.	.
Cc1cc(S(=O)(=O)Nc2ccc(C(=O)NCCCN3CCOCC3)cc2)ccc1F	-11	.	-20	-17	1	-12	.	.
CCc1cc(C(=O)N2CCCC(Nc3ccc(F)c(F)c3)C2)n(C)n1 (stereo not drawn)	-6	-1	-12	4	-1	16	.	.
Cc1[nH]n(-c2ccccc2)c(=O)c1N=Nc1cccc(C(=O)O)c1	-6	23*	-12	-31	0	-41	66*	78*
COc1ccc(-c2cc(C(=O)N3CCCC3)no2)cc1	-4	39*	-4	-1	0	24	57*	42*
O=C(NCc1ccccn1)C1CCN(C2CCN(Cc3cccc(F)c3)CC2)CC1	.	.	.	.	0	.	.	.
CC(C)c1ccc(OCc2ccc(C(=O)NN3CCN(C)CC3)o2)cc1	-2	19*	0	32	1	37	18*	-13
CCC(=O)Nc1ccc(N/C(N)=N/c2nc(C)cc(C)n2)cc1	3	2	6	-3	4	9	.	.
CCN(CC)C(=N)/C(C#N)=N/Nc1ccc(C)cc1	-7	5	-19	30	0	57*	.	.
SMILES	dFosB activator	HSP90 inh	Platelet DG rel	HSF1 inhib	MPTP inh	HSF-1 act	HSP90 confirm	FLuc counter
O=C(NCc1ccncc1)C1CCCN(S(=O)(=O)Cc2ccccc2)C1 (stereo not drawn)	-3	-4	-4	9	0	8	.	.
O=C(Nc1ccc(N2CCOCC2)cc1)C1CCN(S(=O)(=O)Cc2ccccc2)CC1	-5	25*	.	0	0	3	0	-5
Cc1ccc(Sc2nc(-c3ccccc3)nnc2C(F)(F)F)cc1	3	-1	-5	88	-1	151*	.	.
O=C(CCC(=O)N1CCOc2ccc(Cl)cc21)NCCCN1CCC(Cc2ccccc2)CC1	0	-6	-2	1	4	6	.	.
CCOC(=O)N1CCN(Cc2cc(=O)oc3ccc(Cl)cc23)CC1	-5	1	-9	-8	0	11	.	.
COc1ccc(-c2nsc3c(N4CCCCC4)ncnc23)cc1	-6	61*	18	-80*	0	-83	82*	63*
O=[N+]([O-])c1cccnc1N/N=C/c1ccccc1O	1	22*	43	-34	-2	-43	14	-1
CC(C)N1C(=O)c2ccccc2NC(=O)C1C(=O)NCc1cccc(C(F)(F)F)c1 (stereo not drawn)	.	.	.	.	9	.	.	.
Nc1ccc(S(=O)(=O)c2ccccc2)nc1	5	7	-6	-10	6	-1	.	.
COCCn1c(C)cc(C(=O)CSc2nc3ccccc3s2)c1C	-7	28*	5	.	11	.	67*	68*
O=C(CSc1ncccc1C(=O)O)c1ccc2ccccc2c1	-6	96*	-1	9	-1	39	93*	-10
C/C(=N\OC(=O)c1ccc(Br)cc1)c1ccccn1	-11	-3	12	-6	-1	1	.	.
CCc1cc(C(=O)N2CCN(C(=O)c3ccccc3)CC2)sc1C	-2	.	.	.	-1	.	.	.
CC(C)(C)C(=O)Nc1cc2nn(-c3ccccc3)nc2cc1Cl	-14	80*	.	.	-2	.	85*	85*
COc1ccc(N(CC(=O)NCc2cccs2)S(=O)(=O)c2ccc(C(C)=O)cc2)cc1	.	.	.	.	2	.	.	.
CCN(CC)CCNc1ncnc2c1[nH]c1ccc(OC)cc12	.	-3	3	-4	.	11	.	.
Cc1c(C)c2ccc(OCC(=O)Nc3ccccn3)cc2oc1=O	?	25*	-1	6	0	-11	64*	28*
O=C(O)c1cc(-c2ccc3c(c2)OCO3)nc2ccc(Cl)cc12	-4	4	-3	-3	1	5	.	.
CC(C)c1ccc(OCc2ccc(C(=O)O)o2)cc1	0	94*	2	.	3	.	94*	80*
CC(C)(C)NNC(=S)Nc1cccc(F)c1	-3	0	-1	-3	0	5	.	.
